# Sm TGR block: blocks Schistosoma mansoni thioredoxin glutathione reductase. AID 485364. Q962Y6. actives 3% (n = 360,000). Potency, µM (highest dose often 114 µM), for the others: at the highest dose activity change, negative = inhibition, most hits filed as inhibitors. purified TGR, DTNB reduction, TNB absorbance 405 nm; further: on the % scale 0 is the no-effect control and ±100 the full control effect; nearly all actives have a fitted effect of over 60% in size
#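 TGR 20 nM + NADPH 100 uM (dispensed conc.), cpd preinc 15 min RT; start with NADPH (500 uM addition) then DTNB (15 mM addition). Kinetic TNB absorbance, 405 nm filter. Four-parameter Hill fit across titration.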
# SARS PLpro yeast: blocks SARS-CoV papain-like protease in a yeast assay. Potency, µM (series often up to 32.9 µM), for inactives: top-dose activity, positive = growth rescue, most hits filed as activators. AID 485353. actives 0.19% (n = 330,000). S. cerevisiae expressing SARS-CoV PLpro, growth rescue; calls by dose curve; further: 0% is about no effect; nearly all actives have a fitted effect of over 55% in size
# Pf growth 48h: P. falciparum growth inhibition at 48 hours (one generation); Potency, µM (top dose mostly 28.7 µM), for the others: at the top dose activity change, negative = inhibition, usual class: inhibitors; P. falciparum luciferase growth in erythrocytes, 48 h; actives 5.9% (n = 310,000); further: on the % scale 0 is the no-effect control and ±100 the full control effect
#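 Luciferase-expressing parasites in RBCs, 2% Hct / 0.1% parasitemia final; RPMI 1640 + 0.5% Albumax; 37 C, 5% CO2, one generation; luminescence read-out, lower signal = inhibition.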
# Pf growth 96h: inhibits malaria parasite growth, 96 h. P. falciparum luciferase reporter growth, 96 h. Potency, µM (top dose mostly 28.7 µM), for the others: at the top dose activity change, negative = inhibition, hits mostly inhibitors. actives 6.9% (n = 320,000). AID 504834; further: on the % scale 0 is the no-effect control and ±100 the full control effect
#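 Delayed-death screen, second-generation endpoint: infected erythrocytes, 2% hematocrit, 0.05% parasitemia final; 96 hours at 37 C, 5% CO2; luciferase detection reagent; luminescence decrease equals reduced growth.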
# * = called active by the depositor; ? = inconclusive; . = no result given; [ ] = remark or other dose. An excerpt weighted towards active compounds, which were near 12% of everything screened. Unless noted, the call rests on the fitted dose curve; in most records, active means well fitted curve in the direction sought with a large enough effect; inconclusive means small, poorly fitted or top-dose-only effect, or another doubt; inactive means no such curve, though single readings can be large; an effect the other way counts as inactive or inconclusive. Potency means the concentration at half of the fitted maximal effect.
SMILES,Sm TGR block,SARS PLpro yeast,Pf growth 48h,Pf growth 96h
Cc1ccc(C(=O)c2cc(Br)ccc2N)cc1,-4%,-5%,35%,1.7µM*
CCN(CC)S(=O)(=O)c1cc(NC(=O)C(C)N2CCc3ccccc32)ccc1C (centres undefined),0%,2%,?,10µM*
CCOc1ccccc1NC(=O)Cn1c(=O)n(C(C)C)c(=O)c2oc3ccccc3c21,28%,.,.,.
COc1ccc(NC(=O)CN2C(=O)c3ccccc3Sc3ccc(C(=O)N4CCOCC4)cc32)c(OC)c1,-2%,-4%,10µM*,-14%
COc1ccc(S(=O)(=O)N2CCCOC2CNC(=O)C(=O)NCCc2ccco2)cc1C (centres undefined),?,-2%,0%,-23%
CCOc1ccc(-n2c(SCc3ccc([N+](=O)[O-])cc3)nnc2-c2ccccc2)cc1,-2%,-20%,?,4.7µM*
Cc1ccc(-c2nc(P(=O)(c3ccccc3)c3ccccc3)c(N3CCOCC3)o2)cc1,6%,2%,10µM*,10µM*
CCOC(=O)c1ccc(NC(c2ccc(N(C)C)cc2)P(=O)(OC(C)C)OC(C)C)cc1 (centres undefined),1%,-4%,13µM*,23%
COc1ccc(CNC(=O)CCS(=O)(=O)c2ccc3c(c2)NC(=O)CS3)cc1,13µM*,2%,18%,15µM*
CC(C)OC(=O)Cn1c(=O)oc2ccccc21,0%,-10%,.,2.3µM*
O=C(c1cc(F)ccc1F)C1CCCN(C(=O)c2cccs2)C1 (centres undefined),0%,1%,9%,?
Cc1c(C)n(Cc2ccc(F)cc2)c2ccc(C(=O)NCCN3CCOCC3)cc12,-24%,-3%,-14%,-2%
COc1cc2c(c3oc(=O)cc(CC(=O)O)c13)CCC(C)(C)O2,0%,1%,?,5.2µM*
O=c1c(-c2cc(-c3ccccc3)nc3c2COc2ccccc2-3)coc2ccc(Cl)cc12,-5%,.,.,.
CC(=O)C1=C(C)OC(N)=C(C#N)C1c1cc2cccc(C)c2nc1Cl (centres undefined),?,-2%,18%,?
CNc1nc(Cl)nc(NC(C)(C)C)n1,10%,2%,10%,36%
CCOCC(=O)Nc1ccc(S(=O)(=O)Nc2nccs2)cc1,0%,-3%,-5%,12µM*
CCC(=O)Nc1cc(C(=O)N2CCC3(CC2)OCCO3)ccc1S(=O)(=O)c1ccc(C)cc1,-4%,6%,19%,3.7µM*
CCOC(=O)c1cccc(NC(=O)Cn2ncc3c4ccccc4n(Cc4ccccc4)c3c2=O)c1,-4%,.,.,.
CCOc1ncccc1C(=O)Nc1ccc(S(=O)(=O)NC2=NCCCCC2)cc1,18%,1%,-15%,-29%
COc1ccc(S(=O)(=O)Nc2c(C)nn(C)c2C)cc1Br,.,2%,.,.
CCc1cc(=O)oc2c3c(cc(OCC(=O)NCCCCCC(=O)O)c12)OC(C)(C)CC3,6%,-2%,?,?
COc1cc2c(cc1OC)[C@@H]1O[C@](c3ccsc3)(C2)Oc2cc(C)n(-c3ccccc3)c(=O)c21,-16%[22.9 µM],-1%[6.58 µM],2%[5.75 µM],1.5µM*
C=CCNC(=O)/C(C#N)=C/c1c(N2CCN(c3ccc(OC)cc3)CC2)nc2c(C)cccn2c1=O,-1%,0%,13µM*,?
CCOC(=O)C1CCN(CC(O)COc2ccc(C(C)=O)cc2)CC1 (centres undefined),-24%,4%,.,9.3µM*
SMILES,Sm TGR block,SARS PLpro yeast,Pf growth 48h,Pf growth 96h
CCOc1ccc(NC(=O)CC(NC(C)=O)c2ccccc2)cc1S(=O)(=O)N1CCCC1 (centres undefined),-2%,2%,?,?
NNC(=O)c1cc(C23CC4CC(CC(C4)C2)C3)[nH]n1,4%,2%,-7%,?
CCN(CC(=O)NC1CCS(=O)(=O)C1)C(=O)c1ccc(OC)c([N+](=O)[O-])c1 (centres undefined),4%,0%,9%,4%
CCCSc1nsc(SCCC)c1C#N,-25%,8%,.,?
CON(C)S(=O)(=O)c1cccc(C(=O)Nc2ccc(S(=O)(=O)NC3=NCCCCC3)cc2)c1,-2%,-2%,?,?
Cc1ccccc1C(=O)N1CCC(C(=O)OCc2nc(N)nc(Nc3ccccc3)n2)CC1,-14%,5%,?,13µM*
Cc1nc(NC(=O)/C=C/c2ccco2)sc1C,50µM*,-20%,255%,-8%
CCn1c(N)nc2c1c(=O)n(C)c(=O)n2C,5%,-1%,19%,217%
COc1cccc(NC(=O)c2cc(=O)c3ccccc3o2)c1,-8%,-8%,66%,76%
Cc1ccc(NC(=O)Nc2ccc(F)c(Cl)c2)cc1,4%,-2%,-72%,-6%
CC(C)CN(C(=O)C1COc2ccccc2O1)c1c(N)n(CC(C)C)c(=O)[nH]c1=O (centres undefined),1%,7%,-11%,-23%
CCOc1cccc(N(C(=O)CCC(=O)Nc2cc(C)on2)C(C(=O)NC(C)(C)C)c2ccc(OC)cc2)c1 (centres undefined),-10%,1%,3.3µM*,?
CCCSc1nnc(NC(=O)Nc2ccc(F)cc2)s1,89µM*,-16%,?,0%
CS(=O)(=O)N1CCCC(C(=O)NCc2ccco2)C1 (centres undefined),3%,1%,21%,?
O=C(Nc1ccc(OC(F)F)c(Cl)c1)[C@@H]1CCCN1C(=O)c1cccs1,7%,-30%,?,4.1µM*
CCc1ccc(NC(=O)CC2C(=O)N(c3ccc(OC)cc3)C(=O)N2Cc2ccc(OC)cc2)cc1 (centres undefined),-8%,.,.,.
CCN1CCN(C(=O)C(C)Nc2cc(Cl)c(OC)cc2OC)CC1 (centres undefined),20µM*,2%,-19%,11%
CCOc1c(Cl)cc(CNc2ccc(S(N)(=O)=O)cc2)cc1OC,3%,?,14%,-55%
CCOc1ccccc1CN1CCCC(C(=O)c2ccc(OC)c(OC)c2)C1 (centres undefined),-2%,0%,?,?
S=C(Nc1cccc(Cl)c1Cl)N1CCCC1,-9%,7%,23%,?
COCCN(C(=O)CCC(=O)Nc1cc(C)on1)C(C(=O)NC(C)(C)C)c1cccc(OC)c1OC (centres undefined),2%,-1%,7%,-2%
Cc1cc(C(=O)N/N=C/C(Cl)=C/c2ccccc2)c(C)o1,-19%,1%,9.3µM*,10µM*
NC(=O)c1ccc(SCC(=O)OCC(=O)NCc2cccs2)c([N+](=O)[O-])c1,2%,-2%,-28%,10%
CCOP(=O)(OCC)c1nc(-c2cccc3ccccc23)oc1NCc1ccc(OC)cc1,5%,0%,?,13µM*
O=C(COC(=O)CNC(=O)c1ccc(Cl)cc1Cl)NC1CCCCCCC1,-3%,0%,0%,0%
COc1ccc(C2CC(=O)C3=C(C2)NC(C)=C(C#N)C3c2ccc(N(C)C)cc2)cc1 (centres undefined),-1%,11%,6.6µM*,10%
CC(O)CNCCCOc1ccccc1OCc1ccccc1 (centres undefined),-10%,0%,?,28%
CC(C)N(CC#CC(O)(c1ccccc1)c1ccccc1)C(C)C,40µM*,-1%,?,?
CC(C)CCN1CCN(Cc2cccn2-c2cccnc2)CC1CCO (centres undefined),-6%,1%,-9%,?
